“And” between values parts separate entries of the source, which are not always exact repeats. Equal values may be shown once. Inconclusive results are not listed. The source made the active and inactive calls. Unless noted, calls follow the shape of the dose curve; as a rule, active = well fitted curve in the direction sought with a large enough effect; inconclusive = small, poorly fitted or top-dose-only effect, or another doubt; inactive = no such curve, though single readings can be large; an effect the other way counts as inactive or inconclusive.
Experiments:
[1] = SDT Cancer Cell Toxicity qHTS against the NCATS CANVASS Library (AID 1347365);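 also: SDT canine glioma cells 500 per well in 1536 well plates; series mostly up to about 46 µM; nearly all actives have a fitted effect of over 60% in size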
Method in brief: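 SDT dog glioma cells (500/well) exposed to an 11-point compound series for 72 hr at 37C, 5% CO2. Cytotoxicity read as ATP content by CellTiterGlo luminescence; bortezomib titration as control.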

[2] = G06 Cancer Cell Toxicity qHTS against the NCATS CANVASS Library (AID 1347368); also: series mostly up to about 46 µM; nearly all actives have a fitted effect of over 60% in size
Method in brief: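 G06 dog glioma cells, 500 per well, exposed 72 hr at 37C, 5% CO2 to compounds in an 11-point series. Cytotoxicity read as ATP content by CellTiterGlo luminescence.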

[3] = qHTS for Hypoxia signaling pathway (HIF-1) agonists against the NCATS CANVASS Library (AID 1347375)
Method in brief: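 HRE-bla ME-180 cells (0.5% dialyzed FBS) were pre-incubated 5 hrs at 37C, then exposed to compounds in an 11-point series for 17 hrs. Read-out was CCF4-AM beta-lactamase FRET (460/530 nm emissions), with CellTiter-Glo viability in the same wells.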

[4] = Secretion counterscreen for inhibitors of the SERCaMP assay screened against the NCATS CANVASS Library (AID 1347390);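 also: light from luciferase secreted into medium read as a measure of general secretion; series mostly up to about 77 µM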
Method in brief: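 Natural products are titrated in an 11-point series up to 77 uM onto SH-SY5Y-GLuc STOP cells for 20 h. Secreted reporter activity is measured as coelenterazine-driven luminescence, with Brefeldin A on each plate.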

[5] = qHTS for inhibitors of ER calcium dysfunction: SERCaMP assay screened against the NCATS CANVASS Library (AID 1347393);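 also: series mostly up to about 77 µM; lower secreted reporter signal means inhibitor of ER calcium depletion; nearly all actives have a fitted effect of over 40% in size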
Method in brief: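 SH-SY5Y GLuc-SERCaMP, 1000 cells/well, 4 h attach; cpd 16 h, 37C/5% CO2; thapsigargin (added as 6x 600 nM) 4 h; coelenterazine; luminescence. Reduced reporter release = ER Ca stabilization.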

[6] = target: Cytochrome P450 2C19 (Homo sapiens) (UniProt P33261); assay: qHTS Assay for Inhibitors and Substrates of Cytochrome P450 2C19 (AID 899); also: potency is read from the fitted curve at half-maximal effect; nearly all actives have a fitted effect of over 60% in size
Method in brief: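 Signal comes from luciferase acting on luciferin released by CYP2C19-mediated hydroxylation of Luciferin-H EGE, 10uM (KM). Assay mix: 5nM enzyme, 50mM KPO4; 60 min at 37C with NADPH regeneration. Data normalized against 57uM ketoconazole.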

[7] = target: Cytochrome P450 2C9 (Homo sapiens) (UniProt P11712); assay: qHTS Assay for Inhibitors and Substrates of Cytochrome P450 2C9 (AID 883); also: nearly all actives have a fitted effect of over 60% in size
Method in brief: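 Signal: luciferase luminescence reporting luciferin produced by CYP2C9. Conditions: 10nM enzyme, Luciferin-H 100uM at KM, 25mM KPO4, 37C, 60 min NADPH-driven reaction. Reference: 57uM sulphaphenazole as 100% inhibition.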

[8] = target: Cytochrome P450 2D6 (Homo sapiens) (UniProt P10635); assay: qHTS Assay for Inhibitors and Substrates of Cytochrome P450 2D6 (AID 891)
Method in brief: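 Human CYP2D6 (5 nM) with 30 uM Luciferin-ME EGE (at Km) in 100 mM KPO4, compound preincubated 10 min, then NADPH regeneration system for 60 min at room temperature. Luciferin read by luminescence; normalized to 1.43 uM quinidine.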

[9] = NCATS anti-infectives library activity on HEK293 viability as a counter-qHTS vs the C. elegans viability qHTS (AID 1745854);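 also: HEK293 cells exposed to compounds for 24 hr before the viability read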
Method in brief: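 HEK293 cells (1,500/well) exposed 24 hr at 37C to 1:5 titrations, up to 41.7 uM final; counter-screen to a C. elegans viability qHTS. Viability by CellTiter-Glo luminescence after 10 min at room temperature; digitonin as control.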

[10] = NCATS anti-infectives library activity on the primary C. elegans qHTS viability assay (AID 1745855; calls by dose curve)
Method in brief: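 Viability read-out is GFP fluorescence of PE254-GFP-FLuc C. elegans, measured by laser cytometry (488 nm) at day 0, 3 and 7. Ten L1 worms per well were incubated 7 days at 21 °C with compounds and bacterial capsules in S medium.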

[11] = target: DNA repair nuclease/redox regulator APEX1 (Homo sapiens) (UniProt P27695); assay: qHTS Validation Assay for Inhibitors of the Human Apurinic/apyrimidinic Endonuclease 1 (APE1) (AID 1705;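 also: TAMRA fluorescence gain over two minutes as APE1 cuts a quenched THF abasic duplex; series mostly up to about 57 µM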)
Method in brief: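 Substrate: 50 nM final fluorophore/quencher THF-abasic duplex. Enzyme preincubated with compounds 15 min, RT. Progress derived from fluorescence difference, third minus first kinetic read.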

[12] = Counterscreen for APE1 Inhibitors: Fluorescent Dye Displacement Validation Assay (AID 1707)
Method in brief: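 Thiazole Orange displacement from dsDNA: 250 nM ThO with 50 nM TAMRA-labelled abasic-site (tetrahydrofuran) duplex in 50 mM Tris-HCl pH7.5, 50mM NaCl, 2 mM MgCl2, 0.01% Tween-20. Loss of endpoint fluorescence (ex 480 nm, em 540 nm) flags DNA binders.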

[13] = qHTS Assay for Modulators of Human Peripheral Myelin Protein 22 (PMP22) Expression/Activity (AID 1967; active = well fitted curve in the direction sought with a large enough effect in the signal ratio; the % refers to the signal ratio)
Method in brief: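 Engineered MSC80 cells, Pmp22-promoter green and EF-alpha red luciferase reporters; 24h compound treatment at 37 °C. Concentration-response fits on green, red and ratio signals, each overlap-corrected, with %Activity normalized to untreated wells.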

[14] = target: Ferritin light chain (Equus caballus) (UniProt P02791); assay: qHTS Validation Assay for Identification of Novel General Anesthetics (AID 2323); also: series mostly up to about 77 µM
Method in brief: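 Normalized fluorescence response, scaled between free 1-AMA and 1-AMA/apoferritin complex, fitted to a four-parameter Hill equation for concentration-effect values. Binding mix: 10 uM horse-spleen apoferritin, 50% saturated 1-AMA in PBS; read 380/535 nm after 10 min.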

[15] = target: ATP-dependent DNA helicase Q1 (Homo sapiens) (UniProt P46063); assay: qHTS Validation Assay for Inhibitors of RecQ-Like Dna Helicase 1 (RECQ1) (AID 2353)
Method in brief: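 50 nM RECQ1T1 preincubated 15 min with compound in Tris pH 8.0 buffer with MgCl2, DTT, Tween-20 and 2.5 ug/ml poly(dI-dC); started with 200 nM TAMRA/BHQ-2 forked duplex and 2 mM ATP. Unwinding read as fluorescence (525/598 nm), two reads 2 h apart.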

[16] = Validation screen for small molecules that induce DNA re-replication in MCF 10A normal breast cells (AID 463097); also: nearly all actives have a fitted effect of over 60% in size
Method in brief: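 Following 48 hr compound incubation (37 C, 5% CO2), MCF 10A cells receive Hoechst for 40 min at 37 C. Nuclei are then scanned (excitation 405 nm, emission 500-530 nm) for total fluorescence intensity.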

[17] = Quantitative high throughput screen for delayed death inhibitors of the malarial parasite plastid, 48 hour incubation (AID 488752); also: nearly all actives have a fitted effect of over 65% in size
Method in brief: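 Erythrocytes infected with firefly luciferase-expressing P. falciparum (2% hematocrit, 0.1% parasitemia) cultured with compound for 48 h at 37 C, 5% CO2, in RPMI 1640/0.5% Albumax. Growth inhibition read as loss of luminescence.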

[18] = target: N-terminal Xaa-Pro-Lys N-methyltransferase 1 (Homo sapiens) (UniProt Q9BV86); assay: qHTS Assay for Inhibitors of N-terminal methyltransferase 1 (NTMT1): LOPAC validation of the NTMT1 SAHH-coupled ThioGlo3 Assay (AID 1347143);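 also: SAH from peptide methylation measured as thiol fluorescence via SAHH coupling and ThioGlo3; nearly all actives have a fitted effect of over 70% in size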
Method in brief: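 Recombinant human NTMT1 (125nM) was pre-incubated 1 min at room temperature with compounds over a concentration range, then a mix of 100uM SAM, 10uM SAHH and 15uM ThioGlo3 (concentrations in added reagent) was added. ThioGlo3 fluorescence (ex 340/em 450nm) after 30 min was normalized to the initial reading.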

[19] = Cell Viability - LYMP1-002 - Assay at 24 hr (AID 993)
Method in brief: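 Human lymphoblastoid LYMP1-002 cells (2500/well) treated 24 h at 37 °C; viability as intracellular ATP by CellTiter-Glo luminescence. Tetraoctylammonium bromide as positive control; AC50 from Hill-equation fits of qHTS concentration-response.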

[20] = Cell Viability - LYMP1-002 - Assay at 40 hr (AID 994); also: nearly all actives have a fitted effect of over 60% in size
Method in brief: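 LYMP1-002 human lymphoblastoid cells (2500/well, complete medium) were treated with compounds for 40 hr at 37 C. Intracellular ATP was measured by CellTiter-Glo luminescence, and AC50 values came from Hill-equation fits of concentration-response data; tetraoctylammonium bromide was the positive control.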

Measured: Potency

Sequence of Cytochrome P450 2D6 (Homo sapiens) (P10635 whole entry, looked up): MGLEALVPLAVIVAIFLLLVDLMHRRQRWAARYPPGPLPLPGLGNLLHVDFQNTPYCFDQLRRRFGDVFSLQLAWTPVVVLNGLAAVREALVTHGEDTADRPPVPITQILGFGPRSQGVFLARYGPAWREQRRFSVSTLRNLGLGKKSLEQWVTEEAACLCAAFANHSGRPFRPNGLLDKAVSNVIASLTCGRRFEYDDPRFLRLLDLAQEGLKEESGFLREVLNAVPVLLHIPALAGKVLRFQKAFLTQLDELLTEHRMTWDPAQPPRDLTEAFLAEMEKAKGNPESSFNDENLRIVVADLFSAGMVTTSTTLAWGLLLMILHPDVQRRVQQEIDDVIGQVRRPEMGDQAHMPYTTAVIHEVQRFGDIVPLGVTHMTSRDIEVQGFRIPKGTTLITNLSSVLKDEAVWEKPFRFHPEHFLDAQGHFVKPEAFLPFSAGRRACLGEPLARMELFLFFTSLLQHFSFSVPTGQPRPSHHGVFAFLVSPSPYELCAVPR
Sequence of Cytochrome P450 2C19 (Homo sapiens) (P33261 whole entry, looked up): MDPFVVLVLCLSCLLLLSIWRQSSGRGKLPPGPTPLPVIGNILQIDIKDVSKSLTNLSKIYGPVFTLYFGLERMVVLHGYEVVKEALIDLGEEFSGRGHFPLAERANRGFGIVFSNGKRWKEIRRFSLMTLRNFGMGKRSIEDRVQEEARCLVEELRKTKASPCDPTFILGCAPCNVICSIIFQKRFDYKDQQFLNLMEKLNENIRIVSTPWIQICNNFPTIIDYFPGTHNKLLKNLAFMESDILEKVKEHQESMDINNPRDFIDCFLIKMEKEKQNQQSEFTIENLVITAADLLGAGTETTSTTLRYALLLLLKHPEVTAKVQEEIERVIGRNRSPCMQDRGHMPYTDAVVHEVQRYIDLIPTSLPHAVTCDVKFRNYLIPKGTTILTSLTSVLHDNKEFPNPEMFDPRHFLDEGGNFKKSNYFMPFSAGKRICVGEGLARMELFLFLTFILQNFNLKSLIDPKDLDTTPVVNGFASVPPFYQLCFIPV
Sequence of Ferritin light chain (Equus caballus) (P02791 2-175 limits assumed): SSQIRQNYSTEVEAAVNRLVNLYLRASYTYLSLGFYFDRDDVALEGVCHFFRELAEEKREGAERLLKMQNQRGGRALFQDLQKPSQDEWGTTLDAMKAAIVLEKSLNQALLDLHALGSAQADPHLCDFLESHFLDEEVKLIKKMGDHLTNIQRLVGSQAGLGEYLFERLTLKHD
Sequence of ATP-dependent DNA helicase Q1 (Homo sapiens) (P46063 whole entry, looked up): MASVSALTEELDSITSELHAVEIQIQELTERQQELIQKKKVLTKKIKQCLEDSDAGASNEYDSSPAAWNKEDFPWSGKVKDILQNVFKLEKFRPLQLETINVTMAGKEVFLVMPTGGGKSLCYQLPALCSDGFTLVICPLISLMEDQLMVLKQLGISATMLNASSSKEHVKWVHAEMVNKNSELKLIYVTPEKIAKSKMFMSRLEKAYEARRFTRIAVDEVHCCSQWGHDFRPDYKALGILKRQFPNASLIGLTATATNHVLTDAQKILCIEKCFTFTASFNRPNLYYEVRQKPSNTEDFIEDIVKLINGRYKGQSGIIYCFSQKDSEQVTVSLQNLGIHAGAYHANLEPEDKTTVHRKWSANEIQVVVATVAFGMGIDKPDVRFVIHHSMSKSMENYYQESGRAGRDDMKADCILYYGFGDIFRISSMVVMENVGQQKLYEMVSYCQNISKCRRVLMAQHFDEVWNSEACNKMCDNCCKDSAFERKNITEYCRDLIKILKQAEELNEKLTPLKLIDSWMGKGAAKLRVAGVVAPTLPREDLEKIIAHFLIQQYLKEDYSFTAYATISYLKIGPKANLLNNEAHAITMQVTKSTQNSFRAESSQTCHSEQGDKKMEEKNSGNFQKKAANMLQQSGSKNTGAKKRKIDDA
Sequence of DNA repair nuclease/redox regulator APEX1 (Homo sapiens) (P27695 whole entry, looked up): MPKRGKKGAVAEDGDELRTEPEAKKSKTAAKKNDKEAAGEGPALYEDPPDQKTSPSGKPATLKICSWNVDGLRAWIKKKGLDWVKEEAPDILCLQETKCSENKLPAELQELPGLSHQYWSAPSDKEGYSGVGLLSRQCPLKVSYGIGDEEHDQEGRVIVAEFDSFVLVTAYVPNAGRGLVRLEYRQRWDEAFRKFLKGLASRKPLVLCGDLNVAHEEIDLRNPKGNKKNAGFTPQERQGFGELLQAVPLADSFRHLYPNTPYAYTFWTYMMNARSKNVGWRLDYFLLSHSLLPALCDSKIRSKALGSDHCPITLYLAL
Sequence of Cytochrome P450 2C9 (Homo sapiens) (P11712 whole entry, looked up): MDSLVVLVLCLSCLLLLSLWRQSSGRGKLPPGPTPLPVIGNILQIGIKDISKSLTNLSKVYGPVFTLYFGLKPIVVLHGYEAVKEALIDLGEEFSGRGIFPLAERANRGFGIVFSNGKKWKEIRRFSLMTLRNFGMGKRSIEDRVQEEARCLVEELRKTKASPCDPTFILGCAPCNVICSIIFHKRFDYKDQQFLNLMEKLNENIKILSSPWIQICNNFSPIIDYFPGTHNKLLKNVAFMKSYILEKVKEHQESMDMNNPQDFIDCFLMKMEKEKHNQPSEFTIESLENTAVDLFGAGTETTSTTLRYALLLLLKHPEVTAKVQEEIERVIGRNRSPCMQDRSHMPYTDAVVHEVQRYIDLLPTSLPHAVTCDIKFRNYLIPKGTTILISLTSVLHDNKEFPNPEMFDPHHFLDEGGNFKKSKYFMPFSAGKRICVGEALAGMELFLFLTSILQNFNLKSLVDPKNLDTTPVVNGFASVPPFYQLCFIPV
Sequence of N-terminal Xaa-Pro-Lys N-methyltransferase 1 (Homo sapiens) (Q9BV86 whole entry, looked up): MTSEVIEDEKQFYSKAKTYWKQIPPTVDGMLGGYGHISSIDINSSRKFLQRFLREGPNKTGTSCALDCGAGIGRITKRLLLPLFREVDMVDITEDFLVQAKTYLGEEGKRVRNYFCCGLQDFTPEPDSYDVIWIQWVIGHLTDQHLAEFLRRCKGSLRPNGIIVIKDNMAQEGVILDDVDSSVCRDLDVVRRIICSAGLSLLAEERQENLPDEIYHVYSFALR

NCCc1ccccc1
inactive: [1] | [2] | [3] | [4] | [5]

c1cncc([C@@H]2CCCCN2)c1
active: [6] 2 µM

CN(C)Cc1c[nH]c2ccccc12
active: [8] 158 nM and 10 µM
inactive: [7] | [9] | [10]

CC(=O)OCC1=C(C(=O)[O-])N2C(=O)[C@@H](NC(=O)CCC[C@@H](N)C(=O)[O-])[C@H]2SC1.[Zn+2]
inactive: [11] | [12] | [13] | [14] | [15] | [16] | [17] | [18]

Cc1ccccc1O
inactive: [19] | [20]

CC(=O)[C@H]1CC[C@H]2[C@@H]3CCC4=CC(=O)CC[C@]4(C)[C@H]3CC[C@]12C
inactive: [19] | [20]

From PubChem BioAssay (NCATS)
